Results filed as inconclusive are left out. Activity calls are given as the source filed them. Unless noted, the call rests on the fitted dose curve; in most records, active means well fitted curve in the direction sought with a large enough effect in the repeat runs; inconclusive means weak or mixed curves; inactive means no such curve, though single readings can be large; an effect the other way counts as inactive or inconclusive.
Tests used:
[1] = qHTS assay to identify small molecule agonists of H2AX (AID 1224845; active means well fitted activation curve with a large enough effect in the signal ratio in the repeat runs, not every such curve was filed as active; the % refers to the signal ratio)
How it was run: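 Wild-type CHO-K1 cells, plated overnight, exposed 3hr at 37C to 15 concentrations (0.76% DMSO final). Lysed, then HTRF anti-pH2AX (S139) cryptate and anti-H2AX-d2 antibodies, 24 hr room temperature; 665/620 nm emission read.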

[2] = qHTS assay to identify small molecule agonists of the hypoxia (HIF-1) signaling pathway (AID 1224846; active means well fitted activation curve with a large enough effect in the signal ratio in the repeat runs, not every such curve was filed as active; the % refers to the signal ratio)
How it was run: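 A low-serum medium (0.5% dialyzed FBS) holding 2,000 HRE-bla ME-180 cells per well is preincubated for 5 hrs, dosed with compounds by pintool, and kept a further 17 hrs at 37C, 5% CO2 before CCF4-AM FRET detection of beta-lactamase.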

[3] = qHTS assay to identify small molecule agonists of H2AX - cell viability counter screen (AID 1224847; calls by dose curve; further: top concentration of the series differs between compounds; nearly all actives have a fitted effect of over 30% in size)
How it was run: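 Viability of CHO-K1 (wild type) cells after 3 hr compound exposure was measured by CellTiter-Glo luminescence.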

[4] = qHTS RealTime-Glo MT Cell Viability Assay in HepG2 cells - 24 hour (AID 1224867); further: nearly all actives have a fitted effect of over 50% in size
How it was run: (§1)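 Viability was tracked continuously by NanoLuc luminescence from prosubstrate reduced by living HepG2 cells, at successive time points over 40 h of compound exposure. Cells with reagent were preincubated 5 h at 37 °C before compound addition.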

[5] = qHTS RealTime-Glo MT Cell Viability Assay in HEK293 cells - 32 hour (AID 1224868); further: top concentration of the series differs between compounds; nearly all actives have a fitted effect of over 50% in size
How it was run: (§2)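 Viability tracked continuously by luminescence as live cells reduce a prosubstrate for NanoLuc; HEK293 cells preincubated 5 h, compound-treated at 37 C, and read at 0, 8, 16, 24, 32 and 40 h.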

[6] = A CellTox Green Cytotoxicity Assay to monitor cytotoxicity in HEK293 cells - 0 hour (AID 1224869); further: nearly all actives have a fitted effect of over 50% in size
How it was run: (§3)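 Fluorescence intensity, read at 0, 8, 16, 24, 32 and 40 h of compound treatment, reflected dye binding to DNA of dead HEK293 cells; compounds (23 nL, DMSO) were added 5 h after plating cells with reagent.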

[7] = qHTS RealTime-Glo MT Cell Viability Assay in HepG2 cells - 40 hour (AID 1224870); further: nearly all actives have a fitted effect of over 50% in size
How it was run: (§4)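 HepG2 cells (600/well) mixed with RealTime-Glo MT reagent, settled 5 h at 37 C/5% CO2 before compound addition. Nonlytic NanoLuc luminescence from viable-cell prosubstrate reduction read repeatedly during 40 h treatment at 37 C.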

[8] = A CellTox Green Cytotoxicity Assay to monitor cytotoxicity in HEK293 cells - 40 hour (AID 1224871); further: nearly all actives have a fitted effect of over 45% in size
How it was run: as §3

[9] = qHTS RealTime-Glo MT Cell Viability Assay in HEK293 cells - 16 hour (AID 1224872)
How it was run: as §2

[10] = qHTS RealTime-Glo MT Cell Viability Assay in HepG2 cells - 8 hour (AID 1224873); further: nearly all actives have a fitted effect of over 55% in size
How it was run: as §4

[11] = qHTS RealTime-Glo MT Cell Viability Assay in HEK293 cells - 40 hour (AID 1224874); settings: RealTime-Glo luminescence; max response: hits give low values; further: nearly all actives have a fitted effect of over 50% in size
How it was run: (§5)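 Viable HEK293 cells reduce a cell-permeant prosubstrate; the product diffuses out and is consumed by NanoLuc in the medium to give light. Compounds went in after a 5 h incubation and plates were read over the treatment course.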

[12] = A CellTox Green Cytotoxicity Assay to monitor cytotoxicity in HEK293 cells - 24 hour (AID 1224875); further: nearly all actives have a fitted effect of over 45% in size
How it was run: as §3

[13] = A CellTox Green Cytotoxicity Assay to monitor cytotoxicity in HepG2 cells - 16 hour (AID 1224876); further: nearly all actives have a fitted effect of over 45% in size
How it was run: (§6)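 Using 1536-well format, dye-containing HepG2 suspension was seeded, allowed 5 h at 37 C/5% CO2, dosed by pintool with compounds, positive and negative controls, and imaged for fluorescence across 40 h.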

[14] = qHTS RealTime-Glo MT Cell Viability Assay in HepG2 cells - 32 hour (AID 1224877); further: nearly all actives have a fitted effect of over 55% in size
How it was run: as §1

[15] = A CellTox Green Cytotoxicity Assay to monitor cytotoxicity in HepG2 cells - 24 hour (AID 1224878); further: nearly all actives have a fitted effect of over 45% in size
How it was run: as §6

[16] = A CellTox Green Cytotoxicity Assay to monitor cytotoxicity in HepG2 cells - 40 hour (AID 1224879); further: nearly all actives have a fitted effect of over 40% in size
How it was run: as §6

[17] = qHTS RealTime-Glo MT Cell Viability Assay in HEK293 cells - 0 hour (AID 1224880)
How it was run: as §5

[18] = qHTS assay to identify small molecule antagonists of the estrogen related receptor (ERR) signaling pathway from Tox21 library (AID 1224848); further: nearly all actives have a fitted effect of over 50% in size
How it was run: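 ERR reporter cell line (from NTP) seeded 2,000 cells/well, rested 6 h at 37 C/5% CO2, then pin-dosed with compounds in DMSO. After 18 h at 37 C, ONE-Glo added; luminescence read after 30 min at room temperature.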

[19] = qHTS assay to identify small molecule agonists of the estrogen related receptor (ERR) signaling pathway from Tox21 library (AID 1224849; calls by dose curve; further: nearly all actives have a fitted effect of over 15% in size); settings: ERR reporter cell line, ONE-Glo luciferase, 18 h; at 92.4 µM (top of the series) unless noted
How it was run: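 Screening used an NTP-provided ERR luciferase cell line. Compounds in DMSO were added 6 h after seeding and left 18 h at 37 C before a 30 min ONE-Glo step and luminescence reading.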
On the % scale 0 is the no-effect control and ±100 the full control effect.

NS(=O)(=O)c1ccc(NC(=O)CCC(=O)O)cc1
inactive: outcome [1] | outcome [2] | Potency [3] | outcome [4] | Potency [5] | outcome [6] | outcome [7] | Potency [8] | Potency [9] | outcome [10] | max response [11] 3.03% | outcome [12] | outcome [13] | outcome [14] | outcome [15] | Potency [16] | Potency [17]

CCCCC(CC)COCCO (configuration not stated)
inactive: outcome [1] | Potency [3] | Potency [18] | activity change, positive = activation [19] 5.52% | outcome [4] | Potency [5] | outcome [6] | outcome [7] | Potency [8] | Potency [9] | outcome [10] | max response [11] -0.338% | outcome [12] | outcome [13] | outcome [14] | outcome [15] | Potency [16] | Potency [17]

Cc1cccc(OCC(O)CNC(C)(C)C)c1C (configuration not stated)
inactive: outcome [1] | outcome [2] | Potency [3] | outcome [4] | Potency [5] | outcome [6] | outcome [7] | Potency [8] | outcome [10] | max response [11] 0.394% | outcome [12] | outcome [13] | outcome [14] | outcome [15] | Potency [16] | Potency [17]

O=C(/N=N/C(=O)OCc1ccccc1)OCc1ccccc1
inactive: outcome [1] | outcome [2] | Potency [3] | outcome [4] | Potency [5] | outcome [6] | outcome [7] | Potency [8] | Potency [9] | max response [11] -13.7% | outcome [12] | outcome [13] | outcome [14] | outcome [15] | Potency [16]

O=C(CCN1CCN(CCO)CC1)N1c2ccccc2Sc2ccc(C(F)(F)F)cc21
inactive: outcome [1] | outcome [2] | Potency [3] | outcome [4] | Potency [5] | outcome [6] | outcome [7] | Potency [8] | Potency [9] | outcome [10] | max response [11] -11.6% | outcome [13] | outcome [14] | outcome [15] | Potency [16]

CC(=O)NCCCCCC(=O)O
inactive: outcome [1] | Potency [3] | outcome [4] | Potency [5] | outcome [6] | outcome [7] | Potency [8] | Potency [9] | outcome [10] | max response [11] 5.61% | outcome [12] | outcome [13] | outcome [14] | outcome [15] | Potency [16] | Potency [17]

Nc1ccc(S(=O)(=O)Nc2ccc(Cl)nn2)cc1
inactive: outcome [1] | Potency [18] | activity change, positive = activation [19] 4.62% [at 42.5 µM] | outcome [4] | Potency [5] | outcome [6] | outcome [7] | Potency [8] | outcome [10] | max response [11] -0.389% | outcome [12] | outcome [13] | outcome [14] | outcome [15] | Potency [16]

CC1COc2ccccc2N1 (configuration not stated)
inactive: outcome [1] | outcome [2] | Potency [18] | activity change, positive = activation [19] 13.7% | outcome [4] | outcome [6] | outcome [7] | Potency [8] | Potency [9] | outcome [10] | outcome [12] | outcome [13] | outcome [14] | outcome [15] | Potency [16] | Potency [17]

CCCCCCCCCC(C)=O
inactive: outcome [1] | outcome [2] | Potency [3] | outcome [4] | Potency [5] | outcome [6] | outcome [7] | Potency [8] | max response [11] 10.3% | outcome [12] | outcome [13] | outcome [14] | outcome [15] | Potency [16] | Potency [17]

COc1cc2c(cc1OC)C(=O)CC2
inactive: outcome [1] | Potency [3] | outcome [4] | Potency [5] | outcome [6] | outcome [7] | Potency [8] | Potency [9] | outcome [10] | max response [11] -24.5% | outcome [12] | outcome [13] | outcome [14] | outcome [15] | Potency [16] | Potency [17]

CCCCCCCCSCC
inactive: outcome [1] | outcome [2] | Potency [18] | activity change, positive = activation [19] 4.95% | outcome [4] | Potency [5] | outcome [6] | outcome [7] | Potency [8] | Potency [9] | outcome [10] | max response [11] 7.92% | outcome [13] | outcome [14] | outcome [15] | Potency [16] | Potency [17]

CCCCNc1ccc(C(=O)OCCN(C)C)cc1
inactive: outcome [1] | Potency [3] | outcome [4] | Potency [5] | outcome [6] | outcome [7] | Potency [8] | Potency [9] | outcome [10] | max response [11] -3.43% | outcome [12] | outcome [13] | outcome [14] | outcome [15] | Potency [16] | Potency [17]

— PubChem BioAssay (Tox21)
